Rows were chosen to be rich in hits. Some 18% of all compounds tested hit in one or more screens of this group.
RORg inh: ROR gamma (mouse) transcription inhibition; P51450; Drosophila S2 Gal4-RORgamma UAS-luciferase reporter, 20 h; Potency, µM (titrated, usually from 53.6 µM), for inactives: at the highest dose activity change, negative = inhibition, most hits filed as inhibitors; actives 5.4% (n = 310,000); AID 2551; further: potency means the concentration at half of the fitted maximal effect; nearly all actives have a fitted effect of over 60% in size
Target sequence (P51450 whole entry, looked up, the tested form may be a part): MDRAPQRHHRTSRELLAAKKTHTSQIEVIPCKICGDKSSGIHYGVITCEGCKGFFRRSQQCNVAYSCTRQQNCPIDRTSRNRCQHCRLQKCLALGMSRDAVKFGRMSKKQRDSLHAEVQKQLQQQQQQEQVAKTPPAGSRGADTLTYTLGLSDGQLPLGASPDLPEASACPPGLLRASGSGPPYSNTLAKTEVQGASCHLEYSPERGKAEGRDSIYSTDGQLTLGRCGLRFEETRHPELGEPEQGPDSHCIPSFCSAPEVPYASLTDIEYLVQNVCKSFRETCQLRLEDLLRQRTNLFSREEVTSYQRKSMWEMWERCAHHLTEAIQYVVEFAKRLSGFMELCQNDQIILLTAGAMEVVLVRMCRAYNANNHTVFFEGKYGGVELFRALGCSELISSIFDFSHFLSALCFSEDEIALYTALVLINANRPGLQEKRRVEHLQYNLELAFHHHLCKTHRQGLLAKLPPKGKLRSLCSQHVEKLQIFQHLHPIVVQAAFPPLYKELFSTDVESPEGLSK
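Luminescence from a UAS-regulated Photinus luciferase reporter in stably transfected Drosophila Schneider cells is measured; decreased signal marks ROR gamma inhibition. Fusion expression is induced by 700 uM copper sulfate for 20 hr.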
DT40 TDP1 CPT: DT40-hTDP1 cell growth loss with CPT | Potency, µM (highest dose often 46.2 µM), inactives show at the top dose activity change, negative = growth inhibition, hits mostly inhibitors | chicken DT40 Tdp1-/-;hTDP1 cells + 20 nM CPT, ATP luminescence, 48 h | actives 12% (n = 420,000); further: potency means the concentration at half of the fitted maximal effect; nearly all actives have a fitted effect of over 55% in size
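Cell growth measured by CellTiter-Glo luminescence after a minimum 48 h, 37 C compound exposure with 20 nM CPT in Tdp1-knockout DT40 cells stably expressing hTDP1, seeded 400/well; qHTS titration format.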
IL-1B inflam inh: blocks inflammasome-driven IL-1 beta release. THP-1 LPS/ATP IL-1B secretion, AlphaLISA, 16 h; active compounds read low. activity change, % at 57.5 µM. actives 4.7% (n = 360,000). AID 743279; in the data active means activity change below about -50%; inconclusive means mostly about -30% to -49%
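Secreted IL-1B measured by AlphaLISA bead assay after 16 h compound exposure of THP-1 cells; compounds (final up to 57.5 uM) added 1 h before LPS (250 ng/mL) and ATP (1.25 mM) stimulation; lower signal means less secretion.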
LDHA inh: blocks human lactate dehydrogenase A. actives 0.15% (n = 480,000). purified LDHA, NADH/diaphorase-resazurin fluorescence; active compounds read low. activity change, % (values are at about 110 or 230 µM). P00338. AID 1347041; in the data active means activity change below about -30%; inconclusive means mostly about -25% to -30%;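 further: plate controls were DMSO wells for no effect and wells without enzyme for full effect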
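Human LDH5 (2 nM) was incubated with 0.06 mM NADH and 0.2 mM pyruvate for 5 min at room temperature in Tris pH 7.4. Remaining NADH was coupled through diaphorase/resazurin, and resorufin fluorescence was read at 0 and 20 min.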
Gal4-VP16 FLuc: counter-screen for ROR gamma inhibitors: Gal4-VP16 reporter; Drosophila S2 Gal4-VP16 UAS-luciferase, luminescence, 20 h; Potency, µM (series often up to 53.6 µM), for the others: at the highest dose activity, negative = inhibition, usual class: inhibitors; actives 3.5% (n = 310,000);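 further: Gal4-VP16 expression switched on by copper sulfate through the metallothionein promoter; potency means the concentration at half of the fitted maximal effect; nearly all actives have a fitted effect of over 50% in size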
DT40 TDP1 no CPT: qHTS for Inhibitors of human tyrosyl-DNA phosphodiesterase 1 (TDP1): qHTS in cells in absence of CPT; AID 686978, 2013; actives 15% (n = 420,000); Potency, µM (series often up to 46.2 µM), for the others: at the highest dose activity change, negative = growth inhibition, actives largely listed as inhibitors; DT40 Tdp1-/- hTDP1 cells, no CPT, ATP luminescence, 48 h; further: potency means the concentration at half of the fitted maximal effect; nearly all actives have a fitted effect of over 55% in size
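Chicken DT40 Tdp1-/- cells stably complemented with human TDP1 were seeded at 400 cells/well with DMSO in place of 20 nM camptothecin. After compound pinning, cells grew at least 48 hr at 37 °C; viability read by CellTiter-Glo luminescence.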
An asterisk follows results filed as active; ? = inconclusive; . = no result given; ! = a repeat was not active. Unless noted, the call rests on the fitted dose curve; in most records, active means well fitted curve in the direction sought with a large enough effect; inconclusive means small, poorly fitted or top-dose-only effect, or another doubt; inactive means no such curve, though single readings can be large; an effect the other way counts as inactive or inconclusive. Unless noted, on the % scale 0 is the no-effect control and ±100 the full control effect.

SMILES	RORg inh	DT40 TDP1 CPT	IL-1B inflam inh	LDHA inh	Gal4-VP16 FLuc	DT40 TDP1 no CPT
CCCOc1ccc(C2C(=O)N(C3CCCCCC3)CC(=O)N2CCC2=CCCCC2)cc1OC (stereo not drawn)	.	-12%	.	-3	.	-20%
COc1ccc(N2CCN(C(=O)COCc3cc(-c4ccc5c(c4)OCO5)on3)CC2)cc1	-11%	?	-19	1	-11%	18µM*!
Cc1c(Cl)ccc2sc(N3CCN(C(=O)CS(=O)(=O)c4ccccc4)CC3)nc12	.	6.5µM*	.	2	.	4.1µM*
CC(=O)c1ccc(NC(=O)CCCc2nc(-c3cccc(C)c3)no2)cc1	.	-29%	.	-1	.	21µM*
O=C(Nc1cccc(-c2cnc3ccccc3n2)c1)c1ccncc1	-16%	?	69	-9	-26%	5.8µM*
C/C(=N\N1C(=O)c2ccccc2NC1c1ccco1)c1ccccc1O (stereo not drawn)	0.35µM*	-87%	69	-14	2.2µM*	12µM*
COc1ccc(-c2nc3ccc(Cl)cc3c(=O)n2Cc2ccccc2)cc1COc1ccc(NC(C)=O)cc1	.	.	.	2	.	.
Nc1cccnc1Sc1ccc([N+](=O)[O-])cn1	4µM*	20%	-17	-11	?	0%
COc1ccc(N2CCN(C(c3nnnn3C3CCCC3)C(C)C)CC2)cc1 (stereo not drawn)	27%	21µM*	14	-2	-1%	18µM*
Cc1ccccc1NC(=O)C(C#N)=C1CCCC1	.	.	.	5	.	.
CCCCCC(=O)O/N=C(\C)c1ccn(S(=O)(=O)c2ccccc2)c1	?	15µM*	1	1	-4%	-89%
Cc1nc(NCc2ccco2)c2c3c(sc2n1)CCC3	-19%	13µM*	-80*	1	4%	13µM*
O=C(/C=C/c1ccc(F)cc1)NCCCCc1ccccc1	.	.	.	-15	.	.
COc1ccccc1OCC(=O)N(Cc1nc(-c2ccccc2)no1)C(C)C	-9%	-18%	-59*	4	-4%	?
COc1ccc(CN2CC(=O)N3[C@H]4c5ccccc5OC[C@@H]4[C@H](c4ccccc4)[C@]3(C)C2=O)cc1	.	?	-15	2	.	16µM*
Cc1nn(CC(=O)NCc2cccc(Br)c2)c(=O)c2cccn12	.	.	.	1	.	.
CCOC(=O)c1oc2c(C)c(O)ccc2c(=O)c1-c1nc2ccccc2s1	.	.	.	-11	.	.
COc1cc(OC)c2c(C)c(CC(=O)NCc3ccc4c(c3)OCO4)c(=O)oc2c1	.	.	.	8	.	.
CCCCCc1ccc(C(=O)CC)cc1	.	.	.	-2	.	.
O=C1C(c2ccccc2)=S=C2C=Cc3ccccc3N12	.	.	.	-1	.	.
c1ccc2sc(N3CCOCC3)nc2c1	4%	-9%	-7	0	?	2%
CC1CCN(c2ccc3c(c2)S(=O)(=O)c2cccc(C(=O)NC[C@@H]4CCCO4)c2C3=O)CC1	.	13µM*	35	2	.	?
N#CC1=C(N)Oc2cc(O)ccc2C1c1ccc(OCc2ccc(Br)cc2)cc1 (stereo not drawn)	.	.	.	4	.	.
